Data taken from PubChem BioAssay (NCATS).
Values without a mark were called inactive. Inconclusive results are not listed. Where a call stands in place of a potency, no number is given. The source made the active and inactive calls. Unless noted, the call rests on the fitted dose curve; in most records, active means well fitted curve in the direction sought with a large enough effect; inconclusive means small, poorly fitted or top-dose-only effect, or another doubt; inactive means no such curve, though single readings can be large; an effect the other way counts as inactive or inconclusive.

How the values were obtained:
[1] = AP1 Signaling Pathway (AID 357; active means well fitted curve in either direction with a large enough effect, not every such curve was filed as active;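 further: ME-180 reporter cells stimulated with EGF at its EC50 level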); settings: ME-180 AP-1-bla reporter, EGF-induced, beta-lactamase ratio, 5 h; at 7.69 µM (top of the series) unless noted
Summary of the method: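 In this screen, ME-180 cells in Opti-MEM with 0.5% dialyzed FBS received EC50 EGF and compound titrations for 5 h. AP-1 reporter beta-lactamase was detected via CCF4 ratio, giving AC50 for positive and negative modulators.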

[2] = target: Cytochrome P450 1A2 (Homo sapiens) (UniProt P05177); assay: p450-cyp1a2 (AID 410; calls by dose curve; further: potency means the concentration at half of the fitted maximal effect)
Summary of the method: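 Luminescent readout of luciferin formed from Luciferin-ME by human CYP1A2; data normalized against complete inhibition by 57 uM furafylline. Enzyme 20nM, substrate 100uM at Km, 100mM KPO4 buffer, 60 min reaction at room temperature.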

[3] = NFAT Signaling Pathway (AID 444; active means well fitted curve in either direction with a large enough effect, not every such curve was filed as active;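 further: carbachol stimulus at about its EC50 of 1 µM final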); settings: Jurkat NFAT-bla M1, carbachol, beta-lactamase ratio, 5 h; at 7.69 µM (top of the series) unless noted
Summary of the method: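 Read-out: CCF4 FRET ratio (460 nm/530 nm) after 1 h RT dye loading, used for %activity and AC50 from titration series. Cells: Jurkat NFAT-β-lactamase/M1 line, treated with compound plus 1 uM carbachol for 5 h, 37 °C.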

[4] = Stat Signaling Pathway (AID 446; active means well fitted curve in either direction with a large enough effect, not every such curve was filed as active;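 further: ME-180 cervical cancer cells given 40 pM IL-6 alongside compound; SIE-controlled beta-lactamase reporter measured as 460/530 nm FRET emission ratio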); settings: ME-180 SIE beta-lactamase reporter, IL-6 stimulated, 5 h; at 7.69 µM (top of the series) unless noted
Summary of the method: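 ME-180 cells carrying a SIE-driven beta-lactamase reporter are stimulated with 40 pM IL-6 for 5 h at 37C in the presence of compound. The 460/530 nm FRET substrate ratio is read after 2.5 h at RT. Data are normalised to 300 pM IL-6 and to 125 nM JAK inhibitor controls.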

[5] = target: Glucocorticoid receptor (Homo sapiens) (UniProt P04150); assay: GR-GFP Redistribution (AID 450;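 active means compounds whose dose series gives a full or clear partial fitted curve of increased nuclear translocation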; further: potency means the concentration at half of the fitted maximal effect); settings: U2OS GR-GFP nuclear translocation, laser cytometry, 2 h
[6] = target: Glucocorticoid receptor (Homo sapiens) (UniProt P04150); assay: GR-EFC Redistribution (AID 451; calls by dose curve; further: potency means the concentration at half of the fitted maximal effect); settings: CHO-K1 GR-EFC translocation, beta-gal luminescence, 2 h
Summary of the method: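 Translocation of GR-ED fusion to nuclear EA restores b-gal, read by luminescence after 1 h room-temperature detection. Engineered CHO-K1 biosensor cells, 1,000/well, exposed 2 h at 37 C to titrations up to 46 uM final.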

[7] = target: 3',5'-cyclic-AMP phosphodiesterase 4B (Homo sapiens) (UniProt Q07343); assay: qHTS Assay for Inhibitors of PDE-IV (AID 607; active means well fitted activation curve with a large enough effect in the main read-out, with a control signal flat, not every such curve was filed as active)
Summary of the method: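 HEK293 ACTOne cells with CNG channel (1000/well), endogenous PDE4; membrane potential dye, compounds up to 22.9 uM final. Fluorescence Ex 535/Em 590; RO 20-1724 (100 uM final) as reference.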

[8] = target: Guanine nucleotide-binding protein G(i) subunit alpha-1 (Homo sapiens) (UniProt P63096); assay: qHTS Assay for Inhibitors of RGS12 GoLoco Motif Activity (Green Fluorophore) (AID 879);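 further: negative values mean loss of peptide binding seen as reduced polarization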
Summary of the method: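 Fluorescence polarization assay: 50 nM Gαi1 with 10 nM FITC-labeled RGS12 GoLoco peptide in 10 mM Tris pH 7.5, 150 mM NaCl, 0.1 mM GDP, 0.05% NP40, 10 min at room temperature with compound.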

[9] = target: Cytochrome P450 3A4 (Homo sapiens) (UniProt P08684); assay: qHTS Assay for Activators of Cytochrome P450 3A4 (AID 885); further: nearly all actives have a fitted effect of over 65% in size
Summary of the method: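 Human CYP3A4 (20 nM) with Luciferin-PPXE at 25 uM (its KM) in 200 mM KPO4; 10 min compound preincubation, then NADPH regeneration and 60 min reaction at RT. Luciferin read by luminescence; normalized to 57 uM ketoconazole full inhibition.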

[10] = qHTS Assay for Identification of Small Molecule Agonists for Thrombopoietin (TPO) Signaling Pathway (AID 917)
Summary of the method: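 IL-3-dependent murine pro-B Ba/F3 cells, stably transfected with human TPO receptor and GpIIb-promoter luciferase, are incubated 24 hrs at 37 C with test compound and 26 pM TPO; luciferase signal is read after 10 min at room temperature.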

[11] = target: Muscarinic acetylcholine receptor M1 (Rattus norvegicus) (UniProt P08482); assay: qHTS Assay for Antagonists of Acetylcholine Muscarinic M1 Receptor: Kinetic Measurement of Intracellular Calcium Response (AID 943); further: nearly all actives have a fitted effect of over 75% in size; further: potency means the concentration at half of the fitted maximal effect;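 on activity change, negative = inhibition: Fluo-4 calcium signal as peak divided by basal fluorescence over 4 min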
Summary of the method: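 Rat M1-CHO cells, 2000/well, overnight → Fluo-4 no-wash dye with probenecid, 1 h 37C → compound 10 min, room temp → basal read 6 s → carbachol EC80 (100 nM) → 4 min kinetic read; peak/basal.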

[12] = target: Pyruvate kinase (Leishmania mexicana) (UniProt Q27686); assay: qHTS Validation Assay for Inhibitors of Leishmania Mexicana Pyruvate Kinase (AID 945)
Summary of the method: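 The enzyme is a highly purified E451W mutant of LmPYK used at 0.2 nM. It converts 0.5 mM PEP and 0.1 mM ADP over 1 h at room temperature; product ATP is quantified by luciferase luminescence relative to DMSO controls.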

[13] = target: Pyruvate kinase PKM (Homo sapiens) (UniProt P14618); assay: qHTS Assay for Activators of Human Muscle Pyruvate Kinase (AID 954; active means well fitted curve in the direction sought with a large enough effect, not every such curve was filed as active)
Summary of the method: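 Purified human PKM2 (0.1 nM) with 0.5 mM PEP (Km) and 0.1 mM ADP in 50 mM imidazole pH 7.2, KCl, MgCl2, 1 h at room temperature; ATP formed read by coupled luciferase luminescence. Normalized to no-enzyme/110 uM thiadiazolimine inhibition; 0.3 nM enzyme column for activation.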

[14] = target: Alpha-galactosidase A (Homo sapiens) (UniProt P06280); assay: Counterscreen for Glucocerebrosidase Inhibitors: qHTS Assay for Human alpha-Galactosidase at pH 4.5 (AID 992)
Summary of the method: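 Human enzyme (2 nM) with 80 uM 4-methylumbelliferyl alpha-D-galactopyranoside in 50 mM citric acid, 0.005% Tween-20, pH 4.5, 20 min at room temperature. Compounds 0.7 nM–77 uM; fluorescence Ex 365/Em 440 after pH 10 stop; AC50 from Hill fits.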

[15] = target: alpha-glucosidase (Oryza sativa, rice) (UniProt Q653V4); assay: Counterscreen for Glucocerebrosidase Inhibitors: qHTS Assay for Rice alpha-Glucosidase at pH 5.0 (AID 997)
Summary of the method: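 Rice alpha-glucosidase (4 nM final) with 400 uM 4-methylumbelliferyl-alpha-D-glucopyranoside in citrate buffer pH 5.0, 20 min at room temperature, stopped at pH 10; fluorescence 365/440 nm, compounds 0.7 nM–77 uM, AC50 from Hill fits.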

[16] = target: Muscarinic acetylcholine receptor M1 (Rattus norvegicus) (UniProt P08482); assay: qHTS Assay for Antagonists of Acetylcholine Muscarinic M1 Receptor: Measurement of IP-One Response (AID 944); further: nearly all actives have a fitted effect of over 75% in size
Summary of the method: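 M1-CHO (rat), 2000 cells/well, overnight recovery; cpd 10 min; carbachol EC80 (200 nM), 30 min, HEPES buffer + 50 mM LiCl pH 7.4; IP-One HTRF, Ex 337, Em 620/665 nm.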

[17] = target: Mitogen-activated protein kinase 10 (Mus musculus) (UniProt Q61831); assay: JNK3 AlphaScreen Assay (AID 530; active means well fitted curve in either direction with a large enough effect, not every such curve was filed as active;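 further: kinase came from lysate of stimulated human HepG2 cells; signal reports phosphorylation of biotinylated GST-cJun 1-79 at Ser73 with 10 µM ATP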)
Summary of the method: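 Compound titrations were preincubated 15 minutes at room temperature with substrate, antibody and pre-activated JNK3-containing HepG2 lysate. Reactions were started with 10 uM ATP and stopped with EDTA-containing bead buffer for AlphaScreen detection.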

[18] = target: Cytochrome P450 2C9 (Homo sapiens) (UniProt P11712); assay: qHTS Assay for Inhibitors and Substrates of Cytochrome P450 2C9 (AID 883); further: nearly all actives have a fitted effect of over 60% in size
Summary of the method: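 Turnover of Luciferin-H (100uM, KM) by 10nM human CYP2C9 was measured over 60 min at 37C with NADPH regeneration; inhibitors and some substrates reduce luminescence. Data normalized to sulphaphenazole 57uM.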

[19] = target: Cytochrome P450 2D6 (Homo sapiens) (UniProt P10635); assay: qHTS Assay for Inhibitors and Substrates of Cytochrome P450 2D6 (AID 891); further: nearly all actives have a fitted effect of over 60% in size; further: potency means the concentration at half of the fitted maximal effect;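 on activity change, negative = inhibition: luciferin methyl ether substrate demethylated by CYP2D6 with NADPH regeneration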
Summary of the method: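 Human CYP2D6 (5 nM) with 30 uM Luciferin-ME EGE (at Km) in 100 mM KPO4, compound preincubated 10 min, then NADPH regeneration system for 60 min at room temperature. Luciferin read by luminescence; normalized to 1.43 uM quinidine.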

[20] = target: Cytochrome P450 2C19 (Homo sapiens) (UniProt P33261); assay: qHTS Assay for Inhibitors and Substrates of Cytochrome P450 2C19 (AID 899); further: nearly all actives have a fitted effect of over 60% in size
Summary of the method: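 Reactions contain 5nM enzyme, 10uM Luciferin-H EGE (KM) and 50mM KPO4; compound preincubates 10 min at 37C, NADPH regeneration starts turnover for 60 min. Luminescence after detection reagent gives activity.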

Chain of Alpha-galactosidase A (Homo sapiens) (P06280 whole entry, looked up): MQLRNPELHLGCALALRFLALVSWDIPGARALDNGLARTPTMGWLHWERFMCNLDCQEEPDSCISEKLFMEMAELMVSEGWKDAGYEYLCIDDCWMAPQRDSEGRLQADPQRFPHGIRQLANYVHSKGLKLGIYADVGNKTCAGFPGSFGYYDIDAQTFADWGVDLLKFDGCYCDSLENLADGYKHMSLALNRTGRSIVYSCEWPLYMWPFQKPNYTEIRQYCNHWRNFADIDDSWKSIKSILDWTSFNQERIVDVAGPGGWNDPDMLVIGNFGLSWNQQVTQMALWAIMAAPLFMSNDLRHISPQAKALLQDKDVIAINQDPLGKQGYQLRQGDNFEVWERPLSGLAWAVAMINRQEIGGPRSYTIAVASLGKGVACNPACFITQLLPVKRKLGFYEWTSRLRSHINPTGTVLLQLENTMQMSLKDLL
Chain of Cytochrome P450 3A4 (Homo sapiens) (P08684 whole entry, looked up): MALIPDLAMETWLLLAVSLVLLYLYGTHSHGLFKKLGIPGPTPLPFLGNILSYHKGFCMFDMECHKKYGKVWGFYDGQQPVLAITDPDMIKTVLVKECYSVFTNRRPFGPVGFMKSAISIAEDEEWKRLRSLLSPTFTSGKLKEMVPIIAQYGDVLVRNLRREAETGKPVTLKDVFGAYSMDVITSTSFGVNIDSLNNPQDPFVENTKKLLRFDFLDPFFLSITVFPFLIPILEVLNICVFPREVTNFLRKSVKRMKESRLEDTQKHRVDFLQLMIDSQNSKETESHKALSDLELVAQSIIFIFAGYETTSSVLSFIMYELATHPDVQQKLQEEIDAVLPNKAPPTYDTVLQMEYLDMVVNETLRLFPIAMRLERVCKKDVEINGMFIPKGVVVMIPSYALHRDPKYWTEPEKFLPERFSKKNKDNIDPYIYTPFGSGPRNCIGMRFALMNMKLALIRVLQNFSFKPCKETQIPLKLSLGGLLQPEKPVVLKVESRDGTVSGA
Chain of Pyruvate kinase (Leishmania mexicana) (Q27686 2-499 E452W): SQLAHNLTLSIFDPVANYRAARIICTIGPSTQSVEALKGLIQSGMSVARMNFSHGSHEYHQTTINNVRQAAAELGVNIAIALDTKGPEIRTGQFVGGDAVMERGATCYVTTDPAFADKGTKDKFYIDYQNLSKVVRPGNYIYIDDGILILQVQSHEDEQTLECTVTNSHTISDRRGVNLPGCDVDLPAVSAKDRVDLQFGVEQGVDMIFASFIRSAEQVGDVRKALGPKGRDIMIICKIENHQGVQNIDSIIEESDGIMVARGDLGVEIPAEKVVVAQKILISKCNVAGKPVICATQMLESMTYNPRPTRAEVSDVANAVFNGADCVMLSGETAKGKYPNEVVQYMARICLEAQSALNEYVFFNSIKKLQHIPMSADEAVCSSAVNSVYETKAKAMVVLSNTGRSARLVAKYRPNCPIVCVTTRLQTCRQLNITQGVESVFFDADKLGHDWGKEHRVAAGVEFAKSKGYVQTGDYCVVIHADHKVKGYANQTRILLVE
Chain of Cytochrome P450 2C9 (Homo sapiens) (P11712 whole entry, looked up): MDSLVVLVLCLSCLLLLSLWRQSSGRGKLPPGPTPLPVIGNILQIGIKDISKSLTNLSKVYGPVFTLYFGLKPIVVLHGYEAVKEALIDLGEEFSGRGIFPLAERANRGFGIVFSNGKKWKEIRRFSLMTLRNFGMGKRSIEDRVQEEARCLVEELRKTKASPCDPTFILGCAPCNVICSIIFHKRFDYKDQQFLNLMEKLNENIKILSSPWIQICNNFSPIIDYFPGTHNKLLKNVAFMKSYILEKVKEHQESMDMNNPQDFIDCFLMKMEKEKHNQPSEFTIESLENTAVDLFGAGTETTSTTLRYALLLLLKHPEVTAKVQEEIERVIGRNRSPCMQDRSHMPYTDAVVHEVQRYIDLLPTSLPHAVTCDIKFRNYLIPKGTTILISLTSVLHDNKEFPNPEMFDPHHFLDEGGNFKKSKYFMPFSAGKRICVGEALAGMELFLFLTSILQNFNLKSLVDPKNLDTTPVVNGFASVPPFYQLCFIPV
Chain of 3',5'-cyclic-AMP phosphodiesterase 4B (Homo sapiens) (Q07343 whole entry, looked up): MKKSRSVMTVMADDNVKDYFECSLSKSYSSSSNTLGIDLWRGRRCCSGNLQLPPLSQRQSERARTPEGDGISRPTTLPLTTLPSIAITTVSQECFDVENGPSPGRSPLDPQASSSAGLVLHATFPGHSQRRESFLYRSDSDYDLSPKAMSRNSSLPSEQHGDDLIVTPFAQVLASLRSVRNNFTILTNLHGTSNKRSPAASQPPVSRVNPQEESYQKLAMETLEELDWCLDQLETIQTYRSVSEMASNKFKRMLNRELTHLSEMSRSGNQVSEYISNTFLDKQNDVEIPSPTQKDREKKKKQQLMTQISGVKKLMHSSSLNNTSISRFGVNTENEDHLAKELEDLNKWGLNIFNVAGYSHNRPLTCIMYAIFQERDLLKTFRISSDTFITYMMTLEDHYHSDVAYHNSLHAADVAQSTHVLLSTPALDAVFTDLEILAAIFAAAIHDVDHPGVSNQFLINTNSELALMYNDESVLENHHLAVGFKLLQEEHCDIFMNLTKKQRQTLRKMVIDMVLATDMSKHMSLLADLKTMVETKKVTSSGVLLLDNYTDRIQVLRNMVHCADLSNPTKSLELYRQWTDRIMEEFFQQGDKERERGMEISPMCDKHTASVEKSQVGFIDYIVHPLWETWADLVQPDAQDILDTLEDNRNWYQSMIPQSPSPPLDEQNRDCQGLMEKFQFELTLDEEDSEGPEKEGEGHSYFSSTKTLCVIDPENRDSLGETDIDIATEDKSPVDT
Chain of Guanine nucleotide-binding protein G(i) subunit alpha-1 (Homo sapiens) (P63096 whole entry, looked up): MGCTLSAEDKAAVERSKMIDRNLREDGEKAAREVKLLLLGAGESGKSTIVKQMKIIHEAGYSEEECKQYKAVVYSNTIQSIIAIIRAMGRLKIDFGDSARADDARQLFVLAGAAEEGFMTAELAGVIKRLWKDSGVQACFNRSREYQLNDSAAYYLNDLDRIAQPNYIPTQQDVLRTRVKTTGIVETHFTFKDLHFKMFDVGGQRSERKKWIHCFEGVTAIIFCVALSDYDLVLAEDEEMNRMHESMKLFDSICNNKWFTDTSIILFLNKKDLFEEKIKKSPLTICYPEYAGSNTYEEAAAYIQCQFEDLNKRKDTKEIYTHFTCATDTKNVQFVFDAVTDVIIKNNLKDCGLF
Chain of Glucocorticoid receptor (Homo sapiens) (P04150 whole entry, looked up, the tested form may be a part): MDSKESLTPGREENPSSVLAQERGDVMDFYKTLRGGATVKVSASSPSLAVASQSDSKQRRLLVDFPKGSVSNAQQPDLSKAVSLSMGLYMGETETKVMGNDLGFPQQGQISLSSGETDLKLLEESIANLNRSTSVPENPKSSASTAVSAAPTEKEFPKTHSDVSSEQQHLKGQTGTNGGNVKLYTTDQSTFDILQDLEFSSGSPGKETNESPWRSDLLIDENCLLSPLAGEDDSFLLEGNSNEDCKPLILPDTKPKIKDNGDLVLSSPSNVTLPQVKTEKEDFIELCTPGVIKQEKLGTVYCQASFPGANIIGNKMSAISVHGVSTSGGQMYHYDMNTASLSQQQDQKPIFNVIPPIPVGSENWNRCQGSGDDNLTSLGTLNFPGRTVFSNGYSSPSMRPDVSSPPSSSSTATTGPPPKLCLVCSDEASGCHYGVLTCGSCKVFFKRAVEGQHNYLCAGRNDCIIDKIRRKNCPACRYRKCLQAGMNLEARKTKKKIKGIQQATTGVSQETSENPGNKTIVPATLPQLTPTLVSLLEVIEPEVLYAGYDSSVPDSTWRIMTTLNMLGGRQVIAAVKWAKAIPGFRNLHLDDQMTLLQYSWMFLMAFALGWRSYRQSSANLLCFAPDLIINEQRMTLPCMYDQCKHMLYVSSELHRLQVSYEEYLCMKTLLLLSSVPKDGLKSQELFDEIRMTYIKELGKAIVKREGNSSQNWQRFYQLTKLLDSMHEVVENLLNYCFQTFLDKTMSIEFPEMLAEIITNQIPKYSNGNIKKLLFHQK
Chain of Cytochrome P450 1A2 (Homo sapiens) (P05177 whole entry, looked up): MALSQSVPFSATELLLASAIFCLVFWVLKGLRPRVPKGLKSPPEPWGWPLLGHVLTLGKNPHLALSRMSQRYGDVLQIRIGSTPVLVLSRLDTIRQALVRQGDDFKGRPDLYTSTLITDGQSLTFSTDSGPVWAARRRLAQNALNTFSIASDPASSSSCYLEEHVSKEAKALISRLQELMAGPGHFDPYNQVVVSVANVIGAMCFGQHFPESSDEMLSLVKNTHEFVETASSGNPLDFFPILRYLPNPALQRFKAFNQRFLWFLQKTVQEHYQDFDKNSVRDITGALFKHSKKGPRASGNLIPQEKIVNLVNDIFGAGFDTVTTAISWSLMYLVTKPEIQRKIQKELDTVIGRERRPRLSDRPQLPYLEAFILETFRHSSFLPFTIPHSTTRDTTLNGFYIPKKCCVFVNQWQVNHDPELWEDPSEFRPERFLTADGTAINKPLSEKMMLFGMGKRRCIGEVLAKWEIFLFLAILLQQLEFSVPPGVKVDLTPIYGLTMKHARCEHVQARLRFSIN
Chain of Pyruvate kinase PKM (Homo sapiens) (P14618 whole entry, looked up): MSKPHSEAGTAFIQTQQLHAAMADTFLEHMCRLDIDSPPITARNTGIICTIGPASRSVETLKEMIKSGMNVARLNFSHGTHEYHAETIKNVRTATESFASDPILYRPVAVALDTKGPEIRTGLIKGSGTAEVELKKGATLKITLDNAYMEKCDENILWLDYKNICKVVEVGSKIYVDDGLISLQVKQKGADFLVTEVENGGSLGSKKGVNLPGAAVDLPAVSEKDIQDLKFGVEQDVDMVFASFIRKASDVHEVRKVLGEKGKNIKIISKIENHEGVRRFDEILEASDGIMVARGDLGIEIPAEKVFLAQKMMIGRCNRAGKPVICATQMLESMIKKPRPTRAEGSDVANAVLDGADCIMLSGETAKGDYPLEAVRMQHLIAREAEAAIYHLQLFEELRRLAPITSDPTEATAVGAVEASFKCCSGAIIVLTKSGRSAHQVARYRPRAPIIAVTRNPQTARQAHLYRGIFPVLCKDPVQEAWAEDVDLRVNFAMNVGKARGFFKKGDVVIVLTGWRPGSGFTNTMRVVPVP

Structure (SMILES)	activity change, negative = inhibition [1]	Potency [2]	activity change, negative = inhibition [3]	activity, negative = inhibition [4]	Potency [5] [µM]	Potency [6] [µM]	Potency [7]	outcome [8]	Potency [9]	outcome [10]	Potency [11]	outcome [12]	outcome [13]	outcome [14]	Potency [15]	Potency [16]	Potency [17]	Potency [18]	Potency [19]	Potency [20]
Nc1nc(SCc2ccc([N+](=O)[O-])cc2)c2ncn([C@@H]3O[C@@H](CO)[C@@H](O)[C@H]3O)c2n1	-11.9% [at 38 µM]	inactive	0.367% [at 38 µM]	-17% [at 38 µM]	> 46	> 46	inactive	inactive	inactive	inactive	25.1 µM (active)	inactive	inactive	inactive	inactive	–	–	–	–	–
C[C@@H]1C(=O)N(C)C(=O)c2nc[nH]c21	-6.31% [at 38 µM]	inactive	-19.2% [at 38 µM]	15% [at 38 µM]	> 46	> 46	inactive	inactive	–	inactive	–	inactive	inactive	inactive	inactive	–	–	–	–	–
CNc1ncnc2c1ncn2[C@H]1C[C@@H](OP(=O)(O)O)[C@H](COP(=O)(O)O)O1	-5.54% [at 38 µM]	inactive	5.84% [at 38 µM]	-2.5% [at 38 µM]	> 46	> 46	inactive	inactive	–	inactive	–	inactive	inactive	inactive	–	inactive	–	–	–	–
O=C1OC(=O)[C@@H]2[C@@H]1[C@@H]1CC[C@H]2O1	4.01% [at 38 µM]	inactive	5.96% [at 38 µM]	-11.3% [at 38 µM]	> 46	> 46	–	inactive	–	–	inactive	inactive	inactive	inactive	inactive	inactive	inactive	inactive	inactive	inactive
COc1cc([C@H](O)CO)ccc1O	-0.627% [at 38 µM]	inactive	2.95% [at 38 µM]	17.1% [at 38 µM]	> 46	> 46	inactive	inactive	inactive	inactive	inactive	inactive	inactive	inactive	inactive	inactive	–	–	–	–
N[C@H](CS(=O)O)C(=O)O	9.5% [at 38 µM]	inactive	10.5% [at 38 µM]	17.2% [at 38 µM]	> 46	> 46	inactive	–	–	–	–	–	–	–	–	–	–	inactive	inactive	inactive
CC(C)(C)c1onc(OCP(=O)(O)O)c1C[C@@H](N)C(=O)O	-0.711% [at 38 µM]	inactive	8.86% [at 38 µM]	-10.4% [at 38 µM]	> 46	> 46	inactive	inactive	–	inactive	inactive	inactive	inactive	inactive	inactive	inactive	–	–	–	–
O=C(O)/C=C\C(=O)Nc1ccc2c(c1)C(=O)c1cc(F)ccc1-2	-12.9%	0.794 µM (active)	9.23%	0.748%	> 46	> 9.22	–	–	inactive	–	–	–	–	–	–	–	inactive	–	–	–
N[C@@H](C(=O)O)[C@@H]1C[C@H]1C(=O)O	-6.47% [at 38 µM]	inactive	4.34% [at 38 µM]	16.9% [at 38 µM]	> 46	> 46	–	–	–	–	–	–	–	–	–	–	inactive	inactive	inactive	inactive
CN(C)c1ccc(N=Nc2cccc3ccoc23)cc1	1.15%	0.251 µM (active)	-18.9%	4.35%	> 46	> 9.22	inactive	–	inactive	–	–	–	–	–	–	–	–	–	–	–
Cc1ccc(C(N)=Nc2ccccc2)cc1	18.3%	inactive	-2.23%	-4.47%	> 46	> 9.22	inactive	–	–	–	–	–	–	–	–	–	–	–	3.16 µM (active)	–
Nc1nc(Cl)nc2c1ncn2[C@@H]1O[C@@H](COP(=O)(O)OP(=O)(O)OP(=O)(O)O)[C@@H](O)[C@H]1O	18.9% [at 38 µM]	inactive	9.46% [at 38 µM]	–	> 46	> 46	inactive	inactive	–	–	inactive	inactive	inactive	inactive	inactive	inactive	inactive	–	–	–
